These results are taken from PubChem BioAssay AID651804 (National Center for Advancing Translational Sciences (NCATS), 2012).

The structures appear in SMILES notation. Out of some 1,200 compounds screened, about 20 (2%) were called active. Entries that show only a call come without a potency. Another 23% or so got no clear call; they are omitted. The call rests on the fitted dose curve; in most records, active means well fitted inhibition curve with a large enough effect; inconclusive means small, poorly fitted or top-dose-only effect; inactive means no such curve, though single readings can be large or run the other way. The sample as a whole holds a higher share of actives than the screen did.
Potency means the concentration at half of the fitted maximal effect.

This assay deals with Transcriptional regulator ERG (Homo sapiens) (UniProt P11308). Briefly: qHTS for Small Molecule Inhibitors of the ERG Ets/DNA interaction: HTRF assay against cherry picks. As to conditions: His-ERG Ets domain with biotin-DNA; series mostly up to 154 µM. An excerpt: The Ets family of proteins is a family of ~30 conserved transcription factors defined by the presence of an ~85 amino acid domain referred to as the Ets domain, which mediates sequence-specific DNA binding to a core DNA element GGAA/T.The Ets family member ERG has been linked to several neoplasms. […] More extensive studies of the effects of over-expression of ERG in prostate cells have recently been carried out and have shown that over-expression of ERG results in increased invasion. […] We will carry out a high throughout screen to identify inhibitors of the interaction between ERG and DNA using a fluorescence polarization (FP) assay with a His-tagged ERG Ets domain and fluorescently-labeled DNA probes to develop small molecule inhibitors of this interaction as probes to test this hypothesis and lay the groundwork for the development of targeted therapies against ERG. This is the counterscreen against the cherry picks. NIH Molecular Libraries Probe Production Network [MLPCN] NIH Chemical Genomics Center [NCGC] Grant: NS066464 PI Name: John Bushweller, University of Virgina
Transcriptional regulator ERG (Homo sapiens), sequence (P11308 whole entry, looked up, the tested form may be a part): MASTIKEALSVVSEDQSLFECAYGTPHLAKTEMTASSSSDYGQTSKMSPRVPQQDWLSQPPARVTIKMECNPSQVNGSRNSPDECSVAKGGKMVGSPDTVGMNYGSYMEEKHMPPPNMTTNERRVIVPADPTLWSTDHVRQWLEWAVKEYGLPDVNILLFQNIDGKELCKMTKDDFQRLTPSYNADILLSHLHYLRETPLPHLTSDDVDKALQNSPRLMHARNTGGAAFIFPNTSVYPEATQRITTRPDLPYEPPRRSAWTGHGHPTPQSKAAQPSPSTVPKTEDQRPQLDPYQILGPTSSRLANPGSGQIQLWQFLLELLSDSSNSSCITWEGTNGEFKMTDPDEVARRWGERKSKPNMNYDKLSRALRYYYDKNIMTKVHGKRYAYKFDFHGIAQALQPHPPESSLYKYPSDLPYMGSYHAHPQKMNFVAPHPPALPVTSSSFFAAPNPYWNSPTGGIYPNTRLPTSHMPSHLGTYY
2 ul of protein solution (200 nM ERG domain in 300mM KCl, 50mM Tris-HCl, 1mM EDTA, 1mM DTT, pH 7.5); 20 nl Control plate and compound library plate; 2 ul of 200 nM biotin-DNA; incubate for 10 min at RT; 1 ul of anti-His antibody conjugated to the long-life fluorescent cryptate donner […] (5ng/ul) and streptavidin conjugated to the acceptor compound […] (0.2 ng/ul) mix; incubate 10 min and measure FRET (Excitation = 320 nm, Emission = 615, 665 nm).
(In general: qHTS replaces the single test concentration by a dilution series.)
Turning to `Nc1ccc2nonc2c1[N+](=O)[O-]`, the Potency was 50.1 µM (active).
For the compound `C=C1C2C[C@@]3([C@@H]1O)[C@@H](C[C@@H]2O)[C@@]12C4[C@@H]3C[C@@H]1[C@@](C)(CC[C@@H]2O)CN4CC`, the Potency result is “inactive”.
In the case of `CC(=O)C1(c2ccccc2)CCN(C(=O)C2CCC(=O)N(CCc3cccc(F)c3)C2)CC1` (stereo not given) it was “inactive”.
With `C[N+]1(C)[C@@H]2CC[C@H]1CC(OC(=O)C(CO)c1ccccc1)C2` (stereo not given in full) the entry was “inactive”; with `CN1[C@@H]2CCC[C@H]1CC(=O)C2`, “inactive”.
